Where “and” joins values, the source holds several entries; their conditions need not be identical. Identical values can stand only once. Results filed as inconclusive are left out. More than one record can exist for a structure, and the calls need not agree. Calls of active or inactive are those of the source. Rule for the calls, unless noted: active = hit-call score of the fitted dose curve at least 0.9, where 1 is the maximum; inactive = score below 0.9.
What was measured:
[1] = CCTE_Shafer_MEA_dev_mutual_information_norm: CCTE's Neural Network Formation Assay for Mutual Information Normalization, Shafer Lab (AID 2284091)
Method in brief: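 Developing rat cortical networks on 16-electrode MEA wells are treated throughout formation (DIV 0–12). Shared electrode information is recorded four times, converted to area-under-curve, and fitted for decreases against DMSO vehicle.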

[2] = CCTE_Shafer_MEA_dev_correlation_coefficient_mean: CCTE's Neural Network Formation Assay for Mean Correlation Coefficient, Shafer Lab (AID 2284093);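 for AC50: well mean pairwise spike train correlation integrated as AUC over recording days 5 to 12; potency fitted for loss of correlation relative to DMSO vehicle wells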
Method in brief: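 Primary rat cortical neurons on PEI-coated 48-well MEA plates (16 electrodes/well) were exposed from plating day 0 through DIV12, with compound renewed at DIV5 and 9. Pairwise spike correlations were averaged per well; trapezoidal AUC across DIV5, 7, 9, 12.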

[3] = CCTE_Mundy_HCI_hNP1_Pro_ResponderAvgInten: CCTE's Proliferation Assay in human neuroprogenitor cells, Mundy Lab (AID 2284224; active = hit-call score of the fitted dose curve at least 0.9, where 1 is the maximum;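 note: human neural progenitor cells hNP1 derived from WA09 embryonic stem cells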)
Method in brief: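 Proliferation was scored as BrdU labelling intensity in human neural progenitors derived from WA09 embryonic cells, measured 26.25 hours after chemical dosing. Activity was fitted relative to DMSO.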

[4] = read-out: Secreted IgG (sIgG), gene 3500; assay: BSK_BT_sIgG: BioMAP Diversity Plus: BT Assay for Secreted IgG (sIgG) Biomarker Activity (AID 2284226); conditions: primary human B cells with PBMC
Method in brief: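 Secreted IgG from a human primary B cell–PBMC co-culture was measured by ELISA 24 hours after dosing, with DMSO defining baseline activity.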

[5] = BSK_BT_Bcell_Proliferation: Viability Assessment in the BioMAP Diversity Plus: BT Assay for B cell Proliferation (AID 2284227); conditions: primary human B cells with PBMC
Method in brief: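 Human B cell/PBMC co-culture; test chemical added; 72 h; TCA fix (10%), 0.1% SRB stain, A560 for total protein as a proliferation read-out; positive-direction fit vs DMSO baseline.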

[6] = read-out: Interleukin 6 (IL6), IL6 (gene 3569); assay: BSK_BT_xIL6: BioMAP Diversity Plus: BT Assay for Interleukin 6 (IL6) Biomarker Activity (AID 2284228); conditions: primary human B cells with PBMC
Method in brief: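 IL-6 secretion measured (Luminex xMAP) in human primary B cell + PBMC co-culture at 24 h of chemical exposure; DMSO served as negative control and activity baseline, with curves fitted for increase.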

[7] = read-out: Interleukin 17A (IL17A), IL17A (gene 3605); assay: BSK_BT_xIL17A: BioMAP Diversity Plus: BT Assay for Interleukin 17A (IL17A) Biomarker Activity (AID 2284229); conditions: primary human B cells with PBMC
Method in brief: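 Human primary B cells plus PBMC, treated 24 h with chemicals; supernatant IL-17A quantified on Luminex xMAP beads. Gain of signal over DMSO control scored as activity.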

[8] = read-out: Vascular cell adhesion molecule 1 (VCAM1), VCAM1 (gene 7412); assay: BSK_MyoF_VCAM1: BioMAP Diversity Plus: MyoF Assay for Vascular cell adhesion molecule 1 (VCAM1) Biomarker Activity (AID 2284231); conditions: primary human lung fibroblasts
Method in brief: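 VCAM-1 levels, lung fibroblasts, ELISA, 24 h exposure, increase scored relative to DMSO.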

[9] = read-out: Tumor necrosis factor (Homo sapiens) (UniProt P01375); assay: BSK_BT_xTNFa: BioMAP Diversity Plus: BT Assay for Tumor necrosis factor alpha (TNF-alpha) Biomarker Activity (AID 2284230); conditions: primary human B cells with PBMC
Method in brief: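 Read-out: Luminex xMAP quantitation of secreted TNF-alpha from a B cell/PBMC co-culture 24 h after compound addition. Signal analysed relative to DMSO vehicle, positive fitting direction.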

[10] = BSK_BT_PBMCCytotoxicity: PBMC Cytotoxicity Assessment in the BioMAP Diversity Plus: BT Assay (AID 2284225); conditions: primary human B cells with PBMC;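 note: PBMC viability measured by Alamar Blue dye reduction fluorescence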
Method in brief: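 75,000 cells/well; cpd 1 h → SEB + TSST-1 (20 ng/mL final each) → 90 h → Alamar Blue 6 h → fluor. 546/580 nm. DMSO = neg. control/baseline.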

Measured: AC50

Tumor necrosis factor (Homo sapiens), sequence (P01375 whole entry, looked up): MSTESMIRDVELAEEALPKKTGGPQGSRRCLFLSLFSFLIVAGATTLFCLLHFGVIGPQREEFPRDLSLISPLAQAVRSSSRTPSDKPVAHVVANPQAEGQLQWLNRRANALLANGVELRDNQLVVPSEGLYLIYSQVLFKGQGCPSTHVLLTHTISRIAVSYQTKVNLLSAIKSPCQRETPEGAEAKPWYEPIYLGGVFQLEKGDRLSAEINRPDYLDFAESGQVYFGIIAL

CCN(CCO)S(=O)(=O)C(F)(F)C(F)(F)C(F)(F)C(F)(F)C(F)(F)C(F)(F)C(F)(F)C(F)(F)F
active: [4] 16.6 µM | [5] 46.4 µM and 30 µM | [6] 41.8 µM and 46.8 µM | [7] 20.2 µM and 21.2 µM | [8] 12.6 µM and 13 µM
inactive: [1] | [2] | [3]

O=C(O)C(F)(F)C(F)(F)C(F)(F)OC(F)(F)F
inactive: [1] | [2] | [4] | [5] | [6] | [7] | [8]

FC(F)(F)C(F)(F)C(F)(F)C(F)(F)C(F)(F)C(F)(F)C(F)(F)CCI
inactive: [1] | [2] | [4] | [5] | [6] | [7] | [9] | [8]

NCC(F)(F)C(F)(F)C(F)(F)C(F)(F)C(F)(F)C(F)(F)C(F)(F)C(F)(F)F
inactive: [10] | [4] | [5] | [6] | [7] | [9] | [8]

NC(=O)C(F)(F)C(F)(F)C(F)(F)C(F)(F)C(F)(F)C(F)(F)C(F)(F)F
inactive: [3] | [10] | [4] | [5] | [6] | [7] | [8]

O=C(O)C(F)(F)C(F)(F)C(F)(F)OC(F)(C(F)(F)F)C(F)(F)F
inactive: [10] | [4] | [5] | [6] | [7] | [8]

Cc1ccc(O)c(-n2nc3ccccc3n2)c1
inactive: [10] | [4] | [5] | [6] | [7] | [9] | [8]

C=CC(=O)OCCC(F)(F)C(F)(F)C(F)(F)C(F)(F)F
active: [2] 15 µM | [10] 37.8 µM and 25.8 µM | [4] 36.7 µM and 44.9 µM | [5] 45.3 µM and 46.6 µM | [6] 39.6 µM and 35.5 µM | [7] 33.5 µM and 10.7 µM | [9] 38.4 µM and 30 µM | [8] 21 µM
inactive: [1] | [8]

OCCCCC(F)(F)C(F)(F)C(F)(F)C(F)(F)F
inactive: [1] | [2] | [3] | [4] | [5] | [6] | [7] | [9] | [8]

O=C(O)C(F)(F)C(F)(F)C(F)(F)C(F)(F)C(F)(F)C(F)(F)C(F)F
active: [5] 21.8 µM
inactive: [10] | [4] | [5] | [6] | [7] | [9] | [8]

CNS(=O)(=O)C(F)(F)C(F)(F)C(F)(F)C(F)(F)C(F)(F)C(F)(F)C(F)(F)C(F)(F)F
active: [4] 27.6 µM
inactive: [1] | [2] | [4] | [5] | [6] | [7] | [8]

O=C(O)CCC(F)(F)C(F)(F)C(F)(F)F
inactive: [10] | [4] | [5] | [6] | [7] | [8]

OC(O)C(F)(F)C(F)(F)F
inactive: [1] | [2] | [4] | [5] | [6] | [7] | [9] | [8]

CO[Si](C)(CCC(F)(F)C(F)(F)C(F)(F)C(F)(F)C(F)(F)C(F)(F)F)OC
inactive: [1] | [2] | [4] | [5] | [6] | [7] | [8]

Reference: PubChem BioAssay (EPA / NIEHS)
